Experimental data reported in PubChem BioAssay (NCATS).
Several values for one entry are separate records, joined by “and”; a condition that tells them apart may be missing. Equal entries are not always repeated. Inconclusive results are not listed. Entries that show only a call come without a potency. Activity calls are given as the source filed them. Calls come from the whole dose curve; as a rule, active = well fitted cell-killing curve with a large enough effect; inconclusive = small, poorly fitted or top-dose-only effect, or effect the other way; inactive = no such curve, though single readings can be large or run the other way.

Experiment: Cell Viability - LYMP2-005 (AID 967)
Conditions: LYMP2-005 lymphoblastoid cell viability; series mostly up to 92.2 µM
Procedure, shortened: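 CellTiter-Glo luminescence (cellular ATP) read-out; LYMP2-005 lymphoblastoid cells, 2500/well, 5 h pre-incubation, then 24 h compound exposure at 37 C in complete medium. Tetraoctylammonium bromide positive control; AC50 by standard Hill fit.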
Potency is the fitted concentration of half-maximal effect.

Row | Structure (SMILES) | Potency
1 | O=C(O)C(Cl)(Cl)Cl | inactive
2 | O=C1CCO1 | inactive
3 | O=C1C=CC(=O)C=C1 | inactive
4 | COC1=CC(=O)O[C@@H](/C=C/c2ccccc2)C1 | inactive
5 | COc1ccc2c(c1OC)C(=O)OC2C1c2cc3c(cc2CCN1C)OCO3 (stereo unspecified) | inactive
6 | O=[N+]([O-])c1ccc(F)c([N+](=O)[O-])c1 | inactive
7 | [Cl-].[Cl-].[Hg+2] | 501 nM (active)
8 | O=C1C2CC=CCC2C(=O)N1SC(Cl)(Cl)Cl (stereo unspecified) | 12600 nM (active)
9 | C[C@]12CCC(=O)C[C@@H]1CC[C@@H]1[C@@H]2CC[C@]2(C)[C@@H](O)CC[C@@H]12 | inactive
10 | C=CCN=C=S | inactive
11 | [O]=[Cr](=[O])([OH])[O][Cr](=[O])(=[O])[OH] | 10 µM (active) and 15.8 µM (active)
12 | [O]=[Cd] | inactive
13 | O=C/C=C/c1ccccc1 | inactive
14 | Oc1cc(Cl)c(Cl)cc1Cl | inactive
15 | S=C=S | inactive
16 | CCOC(=O)c1ccccc1C(=O)OCC | inactive
17 | CCCCCCCCOC(=O)c1ccccc1C(=O)OCCCCCCCC | inactive
18 | O=[N+]([O-])c1ccccc1 | inactive
19 | Clc1ccccc1Cl | inactive
20 | ClC=C(Cl)Cl | inactive
21 | ClC(Cl)(Cl)Cl | inactive
22 | C[C@H]1CCC[C@H](O)CCCCCc2cc(O)cc(O)c2C(=O)O1 | inactive
23 | O=CC=O | inactive
24 | O=Cc1ccco1 | inactive
25 | NNC(N)=O | inactive
26 | CC(C)CCON=O | inactive
